Measurements published in PubChem BioAssay (EPA / NIEHS).
Active and inactive are the calls of the source. How the source made its calls: active means hit-call score of the fitted dose curve at least 0.9, where 1 is the maximum; inactive means score below 0.9.

Tests used:
[1] = ATG_GLI_CIS: Attagene CIS-FACTORIAL HepG2 Assay for human Zinc Finger Protein GLI1 (AID 2282945); settings: HepG2, Attagene cis-factorial reporter mRNA, GLI element; actives raise or lower the signal
Procedure, shortened: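 Transiently transfected HepG2 cells report endogenous transcription factor activity via cis-element-driven reporter units. After 24 h compound exposure, reporter mRNA was measured by RT-PCR with capillary electrophoresis; bidirectional fitting against DMSO baseline.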

[2] = ATG_M_06_CIS: Attagene CIS-FACTORIAL HepG2 Assay for M06 Transcription Factor (Internal Marker) (AID 2282950); settings: HepG2 Attagene CIS-FACTORIAL M06 internal marker reporter; actives raise or lower the signal
Procedure, shortened: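 Internal background marker within multiplexed cis-reporter HepG2 system. Cells transiently transfected, dosed 24 h; reporter mRNA measured by RT-PCR, HpaI digestion and capillary electrophoresis. Bidirectional fit relative to DMSO.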

[3] = target: Hypoxia-inducible factor 1-alpha (Homo sapiens) (UniProt Q16665); assay: ATG_HIF1a_CIS: Attagene CIS-FACTORIAL HepG2 Assay for human Hypoxia Inducible Factor 1 (HIF1A) (AID 2282951); settings: HepG2 Attagene cis-factorial HIF1a reporter transcription; actives raise or lower the signal
Procedure, shortened: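 HepG2 cells transiently transfected with multiple cis-regulated reporter transcription units measure endogenous transcription factor activity. After 24 h exposure, reporter mRNA is quantified by RT-PCR with 6-FAM labelling, HpaI digestion and capillary electrophoresis. Bidirectional fitting against DMSO.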

[4] = target: Hepatocyte nuclear factor 6 (Homo sapiens) (UniProt Q9UBC0); assay: ATG_HNF6_CIS: Attagene CIS-FACTORIAL HepG2 Assay for human Hepatocyte Nuclear Factor 6 (HNF6) (AID 2282952); settings: HepG2 Attagene cis-factorial HNF6 reporter transcription; actives raise or lower the signal
Procedure, shortened: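 First, HepG2 cells were transfected with the multiplexed cis reporter library and dosed with chemical for 24 h. Next, RNA was reverse-transcribed, PCR-amplified and fluorescently labelled. Finally, HpaI-digested fragments were read by capillary electrophoresis.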

[5] = ATG_MRE_CIS: Attagene CIS-FACTORIAL HepG2 Assay for human Metal Responsive Element (MRE) (AID 2282954); settings: HepG2 MRE cis-reporter transcription, Attagene multiplex; actives raise or lower the signal
Procedure, shortened: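 RT-PCR/capillary electrophoresis readout of reporter mRNA, 24 h post-dosing, in HepG2 cells transfected with multiplexed cis-regulated reporter constructs. Gain or loss of signal fitted bidirectionally against DMSO baseline.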

[6] = ATG_PBREM_CIS: Attagene CIS-FACTORIAL HepG2 Assay for human Phenobarbital-responsive Enhancer Module (PBREM) (AID 2282955); settings: HepG2 PBREM cis-reporter, Attagene multiplexed transcription; actives raise or lower the signal
Procedure, shortened: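 HepG2 cells transiently transfected with multiple cis-regulated reporter units measure endogenous transcription factor activity; 24 h compound exposure. Reporter mRNA quantified by RT-PCR, fluorescent labelling, HpaI digestion and capillary electrophoresis; bidirectional fit versus DMSO.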

[7] = target: Paired box protein Pax-6 (Homo sapiens) (UniProt P26367); assay: ATG_Pax6_CIS: Attagene CIS-FACTORIAL HepG2 Assay for human Paired Box 6 (PAX6) (AID 2282956); settings: HepG2 CIS-FACTORIAL PAX6 reporter transcription, RNA readout; actives raise or lower the signal
Procedure, shortened: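 Fluorescent RT-PCR products separated by capillary electrophoresis report PAX6-linked promoter mRNA in HepG2 cells 24 h post-dose. Curves fitted bidirectionally, DMSO as negative control.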

[8] = ATG_PXRE_CIS: Attagene CIS-FACTORIAL HepG2 Assay for human Pregnane X Receptor Element (PXRE) (AID 2282957); settings: HepG2 Attagene CIS-FACTORIAL PXRE reporter, mRNA; actives raise or lower the signal
Procedure, shortened: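 After a 24 h chemical incubation, total RNA from transfected HepG2 cells was reverse-transcribed and reporter cDNA amplified, FAM-labeled, HpaI-digested and sized by capillary electrophoresis. DMSO served as baseline for bidirectional curve fitting.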

[9] = ATG_PPRE_CIS: Attagene CIS-FACTORIAL HepG2 Assay for human Peroxisome Proliferator-activated Response Element (PPRE) (AID 2282958); settings: HepG2 PPRE cis-element reporter, Attagene transcription factor profiling; actives raise or lower the signal
Procedure, shortened: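 HepG2 cells are transiently transfected with multiplexed cis-promoter reporter units to report endogenous PPAR activity. After 24 h dosing, reporter mRNA is read by RT-PCR and capillary electrophoresis. Fitting is bidirectional against DMSO.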

[10] = ATG_RORE_CIS: Attagene CIS-FACTORIAL HepG2 Assay for human RAR-related Orphan Receptor Element (RORE) (AID 2282959); settings: HepG2 Attagene cis-factorial RORE reporter, mRNA; actives raise or lower the signal
Procedure, shortened: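 HepG2 cells carrying transiently transfected cis-regulated reporter units; RORE-driven reporter mRNA quantified 24 h post-dosing by RT-PCR, 6-FAM primer extension, HpaI digestion and capillary electrophoresis. Bidirectional fit versus DMSO.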

[11] = ATG_Sox_CIS: Attagene CIS-FACTORIAL HepG2 Assay for human SRY-box transcription factor (SOX) (AID 2282960); settings: HepG2 Attagene cis-factorial SOX reporter, mRNA; actives raise or lower the signal
Procedure, shortened: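 HepG2 cells transiently transfected with multiple cis-regulated reporter units, then dosed for 24 h. Reporter mRNA quantified by RT-PCR, fluorescent labelling, HpaI digestion and capillary electrophoresis; bidirectional fit versus DMSO.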

[12] = target: Transcription factor Sp1 (Homo sapiens) (UniProt P08047); assay: ATG_Sp1_CIS: Attagene CIS-FACTORIAL HepG2 Assay for human Specificity Protein 1 (Sp1) (AID 2282961); settings: HepG2 Sp1 cis-reporter transcription, actives raise or lower the signal
Procedure, shortened: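 HepG2 cells transiently transfected with multiplexed cis-regulated reporter constructs, chemical exposure 24 h. Reporter mRNA quantified by RT-PCR with capillary electrophoresis; bidirectional fit relative to DMSO.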

[13] = ATG_SREBP_CIS: Attagene CIS-FACTORIAL HepG2 Assay for human Sterol Regulatory Element Binding (SREBP) (AID 2282962); settings: HepG2 Attagene cis-factorial SREBP reporter, mRNA; actives raise or lower the signal
Procedure, shortened: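 Endogenous factor activity is measured in HepG2 through multiplexed reporter units under cis-element control. Following a 24 h incubation, reporter transcripts are reverse-transcribed, PCR-amplified and sized by capillary electrophoresis; activity is fitted in both directions relative to DMSO.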

[14] = target: Signal transducer and activator of transcription 3 (Homo sapiens) (UniProt P40763); assay: ATG_STAT3_CIS: Attagene CIS-FACTORIAL HepG2 Assay for human Signal Transducer and Activator of Transcription 3 (STAT3) (AID 2282963); settings: HepG2, Attagene cis-factorial STAT3 reporter transcription; actives raise or lower the signal
Procedure, shortened: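 Readout: fluorescent reporter mRNA fragments resolved by capillary electrophoresis. Setup: HepG2 transfected with MRTUs reporting endogenous transcription-factor activity, dosed 24 h. Gain or loss of signal fitted bidirectionally against DMSO control.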

[15] = ATG_M_32_CIS: Attagene CIS-FACTORIAL HepG2 Assay for M32 Transcription Factor (Internal Marker) (AID 2282949); settings: HepG2 Attagene cis-factorial M32 reporter, mRNA; actives raise or lower the signal;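 further: background control marker of the multiplexed CIS panel rather than a real target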
Procedure, shortened: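 Using DMSO as baseline, bidirectional curve fits were applied to reporter mRNA signals. These came from transiently transfected HepG2 cells exposed for 24 h, with RNA analysed by RT-PCR, FAM primer extension, HpaI digestion and CE.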

[16] = ATG_TA_CIS: Attagene CIS-FACTORIAL HepG2 Assay for human TA Basal Promoter (AID 2282964); settings: HepG2 Attagene CIS-factorial TA basal promoter reporter; actives raise or lower the signal
Procedure, shortened: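 HepG2 cells transiently transfected with multiple reporter units under cis promoter elements, reporting endogenous transcription factor activity; this endpoint tracks the TA basal promoter as background control. Reporter mRNA after 24 h dosing measured by RT-PCR/capillary electrophoresis; bidirectional fits versus DMSO.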

[17] = ATG_ISRE_CIS: Attagene CIS-FACTORIAL HepG2 Assay for human Interferon Regulatory Factor 1 (IRF1) binding to an Interferon-Stimulated Response Element (ISRE) (AID 2282948); settings: HepG2 ISRE cis-reporter (Attagene), mRNA transcription readout; actives raise or lower the signal
Procedure, shortened: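 Multiplexed mRNA reporter readout in human liver HepG2 cells: cis-element-driven reporters transfected, compound added for 24 h, transcripts amplified, fluorescently labelled and sized by capillary electrophoresis; curve fitting bidirectional against DMSO.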

[18] = target: Heat shock factor protein 1 (Homo sapiens) (UniProt Q00613); assay: ATG_HSE_CIS: Attagene CIS-FACTORIAL HepG2 Assay for human Heat Shock Transcription Factor 1 (HSE) (AID 2282953); settings: HepG2 HSE cis-reporter, Attagene RNA transcription; actives raise or lower the signal
Procedure, shortened: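 HepG2 cells transfected with cis-promoter reporter units sensing endogenous transcription factor activity; reporter mRNA quantified 24 h post-dose by RT-PCR and capillary electrophoresis of 6-FAM-labelled products. Bidirectional fitting against DMSO.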

Hepatocyte nuclear factor 6 (Homo sapiens), sequence (Q9UBC0 whole entry, looked up, the tested form may be a part): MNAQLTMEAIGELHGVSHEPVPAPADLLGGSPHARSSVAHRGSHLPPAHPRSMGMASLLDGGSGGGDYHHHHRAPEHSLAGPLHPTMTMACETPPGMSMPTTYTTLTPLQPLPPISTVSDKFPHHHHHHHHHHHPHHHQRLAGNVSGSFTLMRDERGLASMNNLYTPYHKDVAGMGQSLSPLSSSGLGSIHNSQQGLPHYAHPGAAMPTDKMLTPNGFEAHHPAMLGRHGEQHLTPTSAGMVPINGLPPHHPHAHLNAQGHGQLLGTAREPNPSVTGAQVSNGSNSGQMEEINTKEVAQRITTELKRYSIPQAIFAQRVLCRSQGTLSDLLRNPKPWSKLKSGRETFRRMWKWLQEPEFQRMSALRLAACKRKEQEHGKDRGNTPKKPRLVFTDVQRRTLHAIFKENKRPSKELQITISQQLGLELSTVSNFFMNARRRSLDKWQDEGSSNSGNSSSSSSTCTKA
Transcription factor Sp1 (Homo sapiens), sequence (P08047 whole entry, looked up): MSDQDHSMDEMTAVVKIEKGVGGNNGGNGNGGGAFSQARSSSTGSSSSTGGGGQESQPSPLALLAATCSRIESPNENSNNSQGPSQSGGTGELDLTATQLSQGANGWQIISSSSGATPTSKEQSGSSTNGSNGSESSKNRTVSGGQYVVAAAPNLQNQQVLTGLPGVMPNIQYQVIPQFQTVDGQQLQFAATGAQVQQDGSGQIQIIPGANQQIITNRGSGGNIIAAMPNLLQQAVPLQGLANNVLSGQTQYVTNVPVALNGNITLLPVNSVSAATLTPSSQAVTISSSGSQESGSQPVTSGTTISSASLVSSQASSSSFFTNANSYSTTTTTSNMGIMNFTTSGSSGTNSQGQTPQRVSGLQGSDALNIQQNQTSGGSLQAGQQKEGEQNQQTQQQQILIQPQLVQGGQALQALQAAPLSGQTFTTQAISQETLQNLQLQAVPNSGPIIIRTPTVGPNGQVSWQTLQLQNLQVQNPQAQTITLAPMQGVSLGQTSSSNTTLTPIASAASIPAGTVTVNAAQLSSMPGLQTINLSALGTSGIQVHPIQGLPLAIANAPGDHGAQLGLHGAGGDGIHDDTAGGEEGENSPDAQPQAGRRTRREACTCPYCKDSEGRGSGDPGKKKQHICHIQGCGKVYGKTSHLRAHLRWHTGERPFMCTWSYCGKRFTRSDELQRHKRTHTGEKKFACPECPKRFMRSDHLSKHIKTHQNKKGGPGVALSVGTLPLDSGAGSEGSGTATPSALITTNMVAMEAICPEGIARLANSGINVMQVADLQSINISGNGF
Paired box protein Pax-6 (Homo sapiens), sequence (P26367 whole entry, looked up): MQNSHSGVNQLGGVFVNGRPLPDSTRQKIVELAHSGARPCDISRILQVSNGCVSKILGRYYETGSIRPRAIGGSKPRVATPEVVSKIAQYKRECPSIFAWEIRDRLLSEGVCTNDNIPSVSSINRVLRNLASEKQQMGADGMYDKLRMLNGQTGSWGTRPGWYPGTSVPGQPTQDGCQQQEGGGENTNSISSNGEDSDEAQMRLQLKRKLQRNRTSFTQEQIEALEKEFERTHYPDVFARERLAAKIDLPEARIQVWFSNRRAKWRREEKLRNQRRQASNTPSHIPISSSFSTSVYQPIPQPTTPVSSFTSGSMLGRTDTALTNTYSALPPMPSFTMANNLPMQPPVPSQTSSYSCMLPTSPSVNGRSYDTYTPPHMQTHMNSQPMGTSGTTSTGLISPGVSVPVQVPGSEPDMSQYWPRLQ
Heat shock factor protein 1 (Homo sapiens), sequence (Q00613 whole entry, looked up): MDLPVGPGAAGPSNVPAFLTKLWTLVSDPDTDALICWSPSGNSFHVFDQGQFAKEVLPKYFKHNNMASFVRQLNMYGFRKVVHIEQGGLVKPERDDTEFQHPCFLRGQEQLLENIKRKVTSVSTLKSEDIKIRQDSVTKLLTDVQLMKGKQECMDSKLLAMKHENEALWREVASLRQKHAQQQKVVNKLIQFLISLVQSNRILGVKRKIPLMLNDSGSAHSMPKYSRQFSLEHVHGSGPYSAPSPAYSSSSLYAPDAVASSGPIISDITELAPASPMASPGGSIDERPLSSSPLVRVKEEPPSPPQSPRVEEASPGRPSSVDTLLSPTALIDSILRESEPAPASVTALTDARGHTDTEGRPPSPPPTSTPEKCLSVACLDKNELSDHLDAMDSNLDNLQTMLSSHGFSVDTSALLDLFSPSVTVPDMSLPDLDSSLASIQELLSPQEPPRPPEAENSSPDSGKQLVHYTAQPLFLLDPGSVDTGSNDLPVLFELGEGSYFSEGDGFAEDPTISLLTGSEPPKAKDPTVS
Hypoxia-inducible factor 1-alpha (Homo sapiens), sequence (Q16665 whole entry, looked up): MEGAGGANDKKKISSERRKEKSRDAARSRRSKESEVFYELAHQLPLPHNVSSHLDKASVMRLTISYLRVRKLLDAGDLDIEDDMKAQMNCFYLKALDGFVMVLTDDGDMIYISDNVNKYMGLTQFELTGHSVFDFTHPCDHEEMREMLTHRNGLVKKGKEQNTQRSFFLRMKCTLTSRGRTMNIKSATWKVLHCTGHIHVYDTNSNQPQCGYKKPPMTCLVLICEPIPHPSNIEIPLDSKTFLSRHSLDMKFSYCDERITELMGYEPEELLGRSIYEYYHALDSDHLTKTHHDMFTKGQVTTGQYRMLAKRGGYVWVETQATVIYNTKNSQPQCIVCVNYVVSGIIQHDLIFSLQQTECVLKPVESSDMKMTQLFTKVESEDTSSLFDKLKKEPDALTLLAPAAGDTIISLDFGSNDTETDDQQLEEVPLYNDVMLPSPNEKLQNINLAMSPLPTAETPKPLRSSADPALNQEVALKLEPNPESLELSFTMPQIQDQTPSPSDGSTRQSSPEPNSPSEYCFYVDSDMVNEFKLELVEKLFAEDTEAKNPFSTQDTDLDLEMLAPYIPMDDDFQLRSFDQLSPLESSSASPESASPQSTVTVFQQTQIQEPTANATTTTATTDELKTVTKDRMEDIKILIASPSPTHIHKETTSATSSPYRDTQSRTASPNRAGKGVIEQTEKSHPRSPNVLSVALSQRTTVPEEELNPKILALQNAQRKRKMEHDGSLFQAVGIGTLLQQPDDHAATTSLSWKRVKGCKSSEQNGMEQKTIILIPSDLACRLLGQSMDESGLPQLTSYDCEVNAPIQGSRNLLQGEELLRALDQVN
Signal transducer and activator of transcription 3 (Homo sapiens), sequence (P40763 whole entry, looked up, the tested form may be a part): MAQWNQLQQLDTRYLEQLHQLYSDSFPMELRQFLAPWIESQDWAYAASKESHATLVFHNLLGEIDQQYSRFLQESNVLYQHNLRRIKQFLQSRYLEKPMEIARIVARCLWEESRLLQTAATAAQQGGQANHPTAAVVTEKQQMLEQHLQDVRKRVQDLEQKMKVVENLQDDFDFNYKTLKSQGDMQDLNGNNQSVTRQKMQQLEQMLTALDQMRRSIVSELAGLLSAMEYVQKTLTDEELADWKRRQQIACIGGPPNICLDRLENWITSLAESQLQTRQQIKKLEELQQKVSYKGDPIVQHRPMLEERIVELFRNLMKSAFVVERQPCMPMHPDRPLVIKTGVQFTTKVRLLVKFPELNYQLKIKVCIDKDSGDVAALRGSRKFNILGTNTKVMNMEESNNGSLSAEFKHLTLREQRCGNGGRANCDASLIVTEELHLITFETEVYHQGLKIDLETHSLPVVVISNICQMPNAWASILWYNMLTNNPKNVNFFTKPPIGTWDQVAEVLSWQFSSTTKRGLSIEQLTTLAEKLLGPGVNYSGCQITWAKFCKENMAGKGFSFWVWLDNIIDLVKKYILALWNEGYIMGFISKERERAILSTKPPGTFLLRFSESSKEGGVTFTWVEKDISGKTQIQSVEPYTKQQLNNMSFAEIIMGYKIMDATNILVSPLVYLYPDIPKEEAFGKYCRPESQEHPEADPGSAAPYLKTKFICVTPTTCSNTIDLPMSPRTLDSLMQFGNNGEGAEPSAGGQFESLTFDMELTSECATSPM

SMILES	outcome [1]	outcome [2]	outcome [3]	outcome [4]	outcome [5]	outcome [6]	outcome [7]	outcome [8]	outcome [9]	outcome [10]	outcome [11]	outcome [12]	outcome [13]	outcome [14]	outcome [15]	AC50 [8]	outcome [16]	outcome [17]	outcome [18]
C=CC(C)CCCC(C)(C)O (configuration not stated)	inactive	inactive	inactive	inactive	inactive	inactive	inactive	inactive	inactive	inactive	inactive	inactive	inactive	inactive					
CC(C)N1C(=O)c2ccccc2C1=O	inactive	inactive	inactive	inactive	inactive	inactive	inactive		inactive	inactive	inactive	inactive	inactive	inactive	inactive	37.2 µM (active)	inactive		
CC(=O)Oc1c(C)c(C)c2c(c1C)CC[C@@](C)(CCC[C@H](C)CCC[C@H](C)CCCC(C)C)O2	inactive	inactive	inactive	inactive	inactive		inactive	inactive	inactive	inactive	inactive	inactive	inactive	inactive				inactive	inactive
CC1=CC[C@@H]2C[C@H]1C2(C)C	inactive	inactive	inactive	inactive	inactive		inactive	inactive	inactive	inactive	inactive	inactive	inactive	inactive			inactive	inactive	inactive
CCCC(O)C(CC)CO (configuration not stated)	inactive	inactive	inactive	inactive	inactive				inactive	inactive	inactive	inactive	inactive	inactive		47.6 µM (active)	inactive	inactive	inactive
NS(=O)(=O)c1cc(C(=O)O)c(NCc2ccco2)cc1Cl	inactive	inactive	inactive		inactive		inactive	inactive	inactive	inactive	inactive	inactive	inactive	inactive	inactive		inactive	inactive	inactive
